# ChEMBL document CHEMBL3988442, “University of Dundee, Small-Polar-MMV Screening Library” (2021)
# Out of some 48,000 compounds screened, about 13,000 (27%) showed an effect of 50% or more. This is one part of the list.
# System: Wolbachia pipientis
# Assay: Anti-Wolbachia Cell-Based Screen
# Assay type: functional
# Parameters: scale not given: in the data most compounds retested in dose-response had high values
# Settings: 5 µM
row,Compound,Percent Effect
1,CN(C)[C@@H]1CN(C(=O)Cc2cccc(F)c2)[C@@H]2CCCO[C@H]12.O=C(O)C(F)(F)F,118.8%
2,Fc1cnc(N2CCO[C@H]3CN(CC4CCCC4)C[C@H]32)nc1.O=C(O)C(F)(F)F,-2.844%
3,Cc1cc(N2CCCN3CCC[C@H]3C2)n2nc(C)c(C)c2n1,20.9%
4,O=S1(=O)CCC(n2cc(C3=CCN(CCN4CCCCC4)CC3)cn2)C1 (centres undefined),5.738%
5,Cn1ccnc1CN1CCC2(CC(=O)N(c3ccccn3)C2)C1.O=C(O)C(F)(F)F.O=C(O)C(F)(F)F (centres undefined),-3.39%
6,O=C1CSC(c2ccc(O)cc2)c2sccc2N1 (centres undefined),-5.574%
7,Cc1nc(CC(=O)N2CCN(C)CC2c2ccccc2)cs1 (centres undefined),-2.978%
8,Cn1c(=O)n(C)c2cc(C3SCC(=O)Nc4ccsc43)ccc21 (centres undefined),27.99%
9,Fc1cccnc1N1CCC2(CNCCC2(F)F)C1 (centres undefined),8.279%
10,Cc1cnc(N2CCN(C)c3ncccc3C2)nc1.O=C(O)C(F)(F)F,1.496%
11,CCS(=O)(=O)NC[C@]12COC[C@H]1CN(Cc1ccncc1)C2.O=C(O)C(F)(F)F.O=C(O)C(F)(F)F,-4.372%
12,COc1cccc(C2=CCN(CCN3CCOC3=O)CC2)c1,5.556%
13,CN1CCN(C(=O)Cc2csc(-c3ccsc3)n2)C(c2ccccc2)C1 (centres undefined),-6.196%
14,CN1CCC(N2CCN3C(=O)NC[C@H]3C2)CC1,-3.981%
15,CCCc1nnc2sc(C3CCN(CC)CC3)nn12,103.4%
16,Cc1ncsc1CN1CCO[C@H]2[C@H](Oc3ccccn3)CC[C@@H]21.O=C(O)C(F)(F)F.O=C(O)C(F)(F)F,-5.284%
17,O=C(NCC1CC1)[C@@H]1C[C@@H]2OCCN[C@@H]2C1.O=C(O)C(F)(F)F,8.68%
18,CN1CCN2C[C@@H](CO)[C@H](c3ccccc3)[C@H]2C1,108.7%
19,CNC(=O)CN1CCO[C@H]2CN(CC3CC3)C[C@H]21.O=C(O)C(F)(F)F.O=C(O)C(F)(F)F,7.624%
20,O=C(NCc1cccnc1)[C@H]1CN2CCC1C[C@@H]2Cn1cc(CO)nn1 (some centres undefined),4.498%
21,CC1C(=O)Nc2cccnc2N1S(=O)(=O)c1ccc(C#N)c(Cl)c1 (centres undefined),12.36%
22,CN1C(Cn2cccn2)C[C@@H]2CN(Cc3cccnc3)CC[C@@H]21.O=C(O)C(F)(F)F.O=C(O)C(F)(F)F.O=C(O)C(F)(F)F.O=C(O)C(F)(F)F (some centres undefined),103.4%
23,O=C(O)C(F)(F)F.c1cncc(N2CCO[C@H]3CN(CC4CCOC4)C[C@H]32)c1 (some centres undefined),94.42%
24,Cc1cc(N2CCC(NC(C)Cc3ccsc3)CC2)nc(N)n1 (centres undefined),-1.435%
25,CCOC(=O)CN1C[C@@H]2OCCN(c3ncc(F)cn3)[C@@H]2C1,86.46%
26,CC(=O)NC[C@H]1C[C@@H]2CCN1C[C@@H]2c1cc(-c2cccs2)nn1C,-4.622%
27,Cc1ccc2c(c1)C(NC(C)C)CC21CCNCC1.Cl (centres undefined),-5.487%

row,Compound,Percent Effect
1,O=C(O)C(F)(F)F.c1cnc(N2CCC3(CCN(CC4CCOC4)C3)CC2)nc1 (centres undefined),-13.35%
2,CCc1nnc(CN(C)C(=O)CN2CC(c3ccccc3)CC2=O)o1 (centres undefined),5.104%
3,Cc1ccc(N2C[C@@H]3CN(Cc4ccoc4)CCO[C@@H]3C2)nn1.O=C(O)C(F)(F)F.O=C(O)C(F)(F)F,-36.31%
4,O=C(Cc1cccs1)N1C[C@@H]2OCCN(CC3CCCO3)[C@@H]2C1.O=C(O)C(F)(F)F (some centres undefined),-0.9645%
5,CC(C)N1[C@H](Cn2cncn2)C[C@@H]2CN(c3ncccn3)CC[C@@H]21.O=C(O)C(F)(F)F,2.319%
6,CC(C)NC(=O)N1CCOC2(CCNCC2)C1,-2.285%
7,O=C1NCC2(CCCN(Cc3cccnc3)C2)Oc2ccccc21 (centres undefined),95.18%
8,Cn1cnc(S(=O)(=O)N2CC3(CCN(Cc4ccncc4)C3)C2)c1.O=C(O)C(F)(F)F.O=C(O)C(F)(F)F.O=C(O)C(F)(F)F,100.9%
9,COC1CCC[C@@H]2CN(Cc3csc(C)n3)C[C@H]12.O=C(O)C(F)(F)F (some centres undefined),-10.37%
10,COc1ccc(CC(=O)N2CCN(Cc3ccco3)C[C@H]2C)cc1OC,147.8%
11,NCC1(c2cccc(C(F)(F)F)c2)CCCC1,-13.69%
12,O=C(COc1ccc(F)cc1)N1CCCSCC1CN1CCOCC1 (centres undefined),-0.3394%
13,CN1CCC2(CC1)CNC(=O)c1ccccc1O2,-4.791%
14,c1cc(COC[C@@]23CCC[C@@H]2CN(C2CCOCC2)C3)ccn1,95.49%
15,CCS(=O)(=O)NC[C@]12COC[C@H]1CN(Cc1cccnc1)C2.O=C(O)C(F)(F)F.O=C(O)C(F)(F)F,-8.022%
16,CCCN1CCN(C(=O)Cc2cccnc2)[C@H]2CS(=O)(=O)C[C@H]21,0.3719%
17,CCS(=O)(=O)N1CCc2c(COC)cncc2C1,85.06%
18,O=C(O)C(F)(F)F.O=C(O)C(F)(F)F.c1ccc(CN2C[C@H]3CCC[C@@]3(COCC3CCOCC3)C2)nc1,5.827%
19,CN1Cc2ccccc2NC(=O)C12CCNC2 (centres undefined),111%
20,COc1ccc(CC(=O)N2CCN(Cc3ccco3)C[C@@H]2C)cc1,137.5%
21,CC(C)(C)NC(=O)CNc1ccc(C#N)c(C(F)(F)F)c1,3.351%
22,CN(Cc1cncnc1)[C@H]1CN(Cc2ccco2)[C@@H]2CCCO[C@@H]21,-12.03%
23,OC[C@@H]1[C@H]2CN(c3ccccn3)CCN2C[C@H]1c1ccccc1,110.4%
24,COc1ccc(CCNCc2ccco2)cc1OC,-22.25%
25,CC(C)CCN1CCC2(CNS(=O)(=O)c3cccnc3O2)C1 (centres undefined),113.8%
26,COc1ncccc1CN1C[C@@H]2COC[C@]2(COCC2CC2)C1.O=C(O)C(F)(F)F.O=C(O)C(F)(F)F,12.64%
27,Cc1ccccc1-n1nc(C)c(CN(C)C(C)Cc2ccccn2)c1C.O=C(O)CC(O)(CC(=O)O)C(=O)O (centres undefined),108.5%
